Measurements: PubChem BioAssay AID1645858 (Buhrlage Lab, Dana-Farber Cancer Institute and Novartis …, 2021)
Out of some 47,000 compounds screened, about 330 (0.7%) were called active. The sample holds actives, similar compounds and a random draw of the others, so the mix is not that of the screen. No stated cut-off is given here; in the data, active means inhibition above about 30%; inactive means the rest.

These compounds were tested against OTU domain-containing protein 3 (Homo sapiens) (UniProt Q5T2D3) (assay: inhibitors of human OTUD3 deubiquitinase (AID 1645858)). Conditions: purified OTUD3, Ub-rhodamine fluorescence, 2 h; at 25 µM; hits give high values.
Sequence of OTU domain-containing protein 3 (Homo sapiens) (Q5T2D3 whole entry, looked up, the tested form may be a part): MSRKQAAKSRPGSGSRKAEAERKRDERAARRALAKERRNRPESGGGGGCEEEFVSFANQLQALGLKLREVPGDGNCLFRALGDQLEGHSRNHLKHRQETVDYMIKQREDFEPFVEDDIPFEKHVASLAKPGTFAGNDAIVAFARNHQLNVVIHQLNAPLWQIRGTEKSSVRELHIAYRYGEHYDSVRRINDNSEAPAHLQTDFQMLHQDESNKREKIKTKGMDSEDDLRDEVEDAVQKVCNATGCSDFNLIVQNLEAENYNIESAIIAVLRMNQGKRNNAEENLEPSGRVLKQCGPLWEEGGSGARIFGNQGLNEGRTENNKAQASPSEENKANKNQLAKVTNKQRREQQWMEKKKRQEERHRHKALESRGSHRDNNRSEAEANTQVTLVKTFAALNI

| Structure (SMILES) | inhibition |
| --- | --- |
| CCN1C[C@@]23CN(C(=O)c4cccc(Cl)c4)C[C@@H](C[C@@H]2S1(=O)=O)O3 | 11.4% (inactive) |
| COCCn1cc2c3c(cccc31)CN(C(=O)c1cnccn1)CC2 | -12.8% (inactive) |
| Cc1coc2c(C)c3oc(=O)c(CC(=O)N4CC[C@@]5(O)CCCC[C@H]5C4)c(C)c3cc12 | -9.33% (inactive) |
| CC(C)=CCC/C(C)=C\Cc1c(O)cc(C)c(C=O)c1O | -3.19% (inactive) |
| CC(=O)c1ccc(NC(=O)CSc2ncnc3c2cnn3-c2ccc(C)cc2C)cc1 | -0.915% (inactive) |
| CCN1C(=O)COc2cc(-c3noc(C(=O)N4CCN(c5ccccc5)CC4)n3)ccc21 | 5.26% (inactive) |
| CCC(=O)N(C)CCc1noc(-c2[nH]c3ccc(C)cc3c2C)n1 | -11.5% (inactive) |
| CCC(C)C1NC(=O)C(Cc2ccc(O)cc2)NC(=O)C(CCC(N)=O)NC(=O)C2CCCN2C(=O)C(C(C)C)NC(=O)C(CCC(=O)O)NC(=O)C(C(C)O)NC(=O)C(NC(=O)C(CCCN)NC(=O)C(CCC(=O)O)NC(=O)CCCCCCCCCCCCCC(C)C)Cc2ccc(cc2)OC1=O (stereo not given) | 5.05% (inactive) |
| CN1CCN(c2nc3c(s2)CN(C(=O)c2ccnn2C)CC3)CC1 | -25.7% (inactive) |
| Cc1nn(-c2cccc(F)c2)c2c1c(C)c(CCC(=O)NCc1ccccn1)c(=O)n2C | 8.09% (inactive) |
| Cc1noc(-c2cccn(Cc3cc(F)ccc3F)c2=O)n1 | 5.03% (inactive) |
| O=C(NCCc1ccccc1)c1ccc2c(=O)n(Cc3ccco3)c(=O)n(Cc3cccc([N+](=O)[O-])c3)c2c1 | 36.8% (active) |
| CN1CCN(c2ccc3nnc(CCC(=O)NC4CCN(Cc5ccccc5)CC4)n3n2)CC1 | 5.05% (inactive) |
| CN(C(=O)COc1ccc(C(N)=O)cc1)C1CCCCC1 | -6.97% (inactive) |
| N#Cc1cccc(CN2CC[C@@H]3[C@@H](CO[C@@H]3CNc3ncccn3)C2)c1 | 0.273% (inactive) |
| Cc1ccc(C(=O)N2C[C@H]3NC(=O)c4ccccc4C(=O)[C@@]3(C)C2)cc1 | -0.0157% (inactive) |
| CS(=O)(=O)c1ccc(C(=O)Nc2ccccc2-c2ccccc2)cc1 | 11.2% (inactive) |
| CC(=O)c1sc(NC(=O)c2ccc(S(=O)(=O)N3CC(C)CC(C)C3)cc2)nc1C (stereo not given) | 4.19% (inactive) |
| Nc1c(C(=O)CN2CCc3ccccc32)c(=O)[nH]c(=O)n1C1CC1 | -63.2% (inactive) |
| Cc1c(Cl)ccc2sc(N(Cc3ccncc3)C(=O)c3ccco3)nc12 | -4.28% (inactive) |
| O=C1CCCN1Cc1ncn2c1CN(Cc1cccnc1)CCC2 | -1.01% (inactive) |
| COc1ccc(-c2[nH]c3ccccc3c2SCCNC(=O)c2ccc(S(=O)(=O)N3CCOCC3)cc2)cc1 | 11.6% (inactive) |

| Structure (SMILES) | inhibition |
| --- | --- |
| CC(=O)N[C@@H]1C[C@H](c2cccc(F)c2)O[C@@H]2CCC[C@@H]12 | -4.95% (inactive) |
| CCN(CC)S(=O)(=O)c1ccc(C(=O)Nc2sc(C)c(C)c2C(N)=O)cc1 | -4.61% (inactive) |
| COc1ccccc1CCN[C@H]1CS(=O)(=O)C[C@@H]1S(=O)(=O)c1ccccc1 | 2.36% (inactive) |
| Cc1nn(CC(C)C)c(C)c1CC(=O)N1CCCC1c1cnn(C)c1 (stereo not given) | -0.626% (inactive) |
| CC(C)=CCC(O)C1=CC(=O)c2c(O)ccc(O)c2C1=O (stereo not given) | 94.7% (active) |
| Cc1cc(O)c(=O)cc2c1C[C@H]1CC(C)(C)/C=C/C[C@@]3(C)Oc4cc(=O)c(O)cc(C)c4C[C@@H]3C[C@H](O)[C@]1(C)O2 | 33.2% (active) |
| O=C(Nc1ccccc1Cl)N1C[C@H]2C[C@H]3[C@](C1)(CN(Cc1cccnc1)S3(=O)=O)O2 | 2.31% (inactive) |
| CC(C)N1C(=O)Cc2ccccc2C1C(=O)NCc1ccccc1F (stereo not given) | 2.54% (inactive) |
| CCC(C)C1C(=O)/C(=C(\O)C2C3C(C)CC(C)CC3C=CC2C2(C)OC2C)C(=O)N1C (stereo not given) | 18.9% (inactive) |
| Cc1ccc(NC(=O)N2CCCC2c2cc(C)on2)c(Cl)c1 (stereo not given) | -2.99% (inactive) |
| O=C1NC2(CCN(C(=O)NCc3ccccc3)CC2)Nc2c(Cl)cccc21 | -5.72% (inactive) |
| Cc1nn(-c2ccccn2)c2ncc(C(=O)c3cc(F)ccc3O)cc12 | -3.93% (inactive) |
| O=C(CSc1nnc(-c2ccncc2)n1Cc1ccccc1)Nc1cccc(Cl)c1 | -10.3% (inactive) |
| CC(=O)N1CCC(N2CCC[C@H]2c2nc(-c3ccc(OC4CCCCC4)nc3)no2)CC1 | -18.8% (inactive) |
| CCc1nnc(-c2ccc(=O)n(CC(=O)N3CCN(C(C)C)CC3)c2)o1 | -5.08% (inactive) |
| CC(NC(=O)c1ncoc1-c1ccc(F)cc1)c1ccccn1 (stereo not given) | 3.88% (inactive) |
| O=C(c1cc2ccc(F)cc2[nH]1)N1CCOCC(Cc2ccncn2)C1 (stereo not given) | -7.16% (inactive) |
| Cc1ccc(S(=O)(=O)N2CCC3(CC2)OC(C(=O)NCC(C)C)Cn2ccnc23)cc1 (stereo not given) | -3.62% (inactive) |
| O=C(NCCc1ccccc1)c1ccc2c(=O)nc3c(-c4ccccc4F)n[nH]n3c2c1 | -7.12% (inactive) |
| CC1CN(S(=O)(=O)c2cccc(Cl)c2)Cc2ccccc2N1C (stereo not given) | -2.48% (inactive) |
| CN(C)c1cccc(C(=O)OCC(=O)Nc2ccc(Cl)cn2)c1 | 1.07% (inactive) |
| C[C@@H]1CC[C@H]2C(CN3CCN(C)CC3)C(=O)O[C@]23[C@H]1CC[C@@]1(C)O[C@@H]31 (stereo not given in full) | 4.7% (inactive) |

| Structure (SMILES) | inhibition |
| --- | --- |
| Cc1ccc(S(=O)(=O)NCCc2nnc3ccc(SCC(=O)NCc4ccc5c(c4)OCO5)nn23)cc1 | 11.1% (inactive) |
| O=C(COc1cccc2ccc(N3CCC(Cc4ccccc4)CC3)nc12)NCc1ccc(F)cc1 | 36.2% (active) |
| COc1cccc(-c2ocnc2C(=O)NCc2ccc(OC)c(OC)c2)c1 | -12.9% (inactive) |
| CCc1ccc(S(=O)(=O)Nc2cc(C(=O)Nc3ccccc3)ccc2OC)cc1 | -4% (inactive) |
| CC(C)=CCc1cc(O)ccc1O | -3.32% (inactive) |
| Cc1nc2n(n1)CCN(C(=O)c1cc(-c3cccs3)[nH]n1)C2 | 0.034% (inactive) |
| Cc1cc(N2C(=O)c3oc4ccccc4c(=O)c3C2c2ccc(F)cc2)no1 (stereo not given) | -4.24% (inactive) |
| CCC(Oc1ccccc1)C(=O)NCc1ccc2c(c1)OCO2 (stereo not given) | 9.11% (inactive) |
| CC1(c2ncc(Cc3cccc(F)c3)o2)CCCN(C(=O)CN2CCCC2)C1 (stereo not given) | -4.47% (inactive) |
| COC(=O)c1cc(S(=O)(=O)Nc2ccc(NC(=O)c3ccccc3)cc2)ccc1Cl | 2.44% (inactive) |
| COc1ccccc1C(=O)Nc1ccc(N(c2ccccc2)C(C)C)cc1 | 2.72% (inactive) |
| O=C(CSC1=NC2(CCCCC2)Nc2ccccc21)Nc1cccc(F)c1 | -11.6% (inactive) |
| CC(C)CNC(=O)C1CCN(c2cncnc2N2CCOCC2)CC1 | 0.599% (inactive) |
| O=C(Cn1cnc2ccccc21)N1CC(c2nc(-c3ccncc3)no2)C1 | -2.15% (inactive) |
| O=C(COC(=O)C1CCN(S(=O)(=O)c2c(Cl)cccc2Cl)CC1)Nc1ccc2c(c1)CCC2 | 0.0518% (inactive) |
| CC(=O)c1ccc(C)c(=O)o1 | 9.1% (inactive) |
| CCN1C(=O)C[C@@H](C(=O)NCc2nc(C)no2)[C@@H]1c1ccccc1C | 1.87% (inactive) |
| O=C(NCc1cccnc1)C1CCN(c2cnc(N3CCCCCC3)nc2)CC1 | -16.6% (inactive) |
| C=C1CCC2[C@](C)(CCC[C@]2(C)C(=O)OC)[C@H]1CCc1ccoc1C[N+](C)(C)Cc1ccccc1 (stereo not given in full) | 22.7% (inactive) |
| CC(C)C(NS(=O)(=O)c1ccccc1)C(=O)OCC(=O)Nc1cc([N+](=O)[O-])ccc1F (stereo not given) | 6.16% (inactive) |
| O=C(c1ccncc1)N1CC[C@@H]2CN(Cc3cccc(Cl)c3)S(=O)(=O)[C@@H]2CC1 | 2.12% (inactive) |
| Clc1cc2nc(N3CCN(c4ccccn4)CC3)c3nncn3c2cc1Cl | 44.6% (active) |

| Structure (SMILES) | inhibition |
| --- | --- |
| CCOC(=O)c1cc(C(=O)Nc2cccc(C(F)(F)F)c2)n2ccc(C)cc12 | -0.911% (inactive) |
| Cc1ccc(NC(=O)N2CCC(CC(=O)N3CCCCC3)CC2)cc1 | -0.189% (inactive) |
| Cc1ccccc1S(=O)(=O)NCc1nc2cccnc2n1C1CC1 | -1.25% (inactive) |
| C=C1CCC2[C@](C)(CCC[C@]2(C)C(=O)OC)[C@H]1CCc1ccoc1/C=C/C(=O)O (stereo not given in full) | 57.1% (active) |
| O=C(NC1CCN(Cc2ccccc2)CC1)c1cc2cn(C3CC3)cc2s1 | -34.6% (inactive) |
| CCNC1CN(C(=O)Cn2nnc3ccccc32)C2(CCCCC2)C1 (stereo not given) | 2.28% (inactive) |
| Clc1ccc2[nH]c3c(ccc4c5cc(Cl)ccc5[nH]c43)c2c1 | 3.62% (inactive) |
| N[C@@H]1C[C@@H](Oc2cccnc2)[C@H](O)[C@H]1N1CCN(c2ccccc2)CC1 | -8.12% (inactive) |
| Oc1ccc(O)c2c1C(O)CCC21Oc2cccc3cccc(c23)O1 (stereo not given) | -11.1% (inactive) |
| C=C1CCC2[C@](C)(CCC[C@]2(C)C(=O)OC)[C@H]1CCc1ccoc1CNCC(=O)O (stereo not given in full) | -1.63% (inactive) |
| Cc1noc(C)c1C1CCCN1S(=O)(=O)c1cccc(Cl)c1 (stereo not given) | 0.263% (inactive) |
| Cc1nc(Nc2ncccn2)cc(C2CCCN2S(=O)(=O)N(C)C)n1 (stereo not given) | -8.82% (inactive) |
| O=C(Cn1cccc1-c1nnc(C2CC2)o1)NC1CCCCC1 | -15.9% (inactive) |
| N#Cc1cccc(S(=O)(=O)c2c[nH]c3ccc(Cl)cc3c2=O)c1 | -5.74% (inactive) |
| CC(=O)N1CCc2c([nH]c3ccccc23)C1 | -0.00325% (inactive) |
| CNc1nc(N2CCCCCC2)nc(-n2cnc(SC)n2)n1 | -0.432% (inactive) |
| COc1cccc(N2CCN(C(=O)c3sc4ncccc4c3-n3cccc3)CC2)c1 | 15.3% (inactive) |
| O=C(c1ccc(N2CCCC2)nn1)N1CCN(c2ccccn2)CC1 | 0.782% (inactive) |
| c1cc(CNCc2ccc3c(c2)OCO3)ccn1 | 0.0568% (inactive) |
